IL-1B inflam inh: inhibitors of inflammasome signaling (IL-1 beta secretion); THP-1 LPS/ATP IL-1B secretion, AlphaLISA, 16 h; active compounds read low; activity change, % at 57.5 µM; hit rate 4.7% among 360,000; in the data active = activity change below about -50%; inconclusive = mostly about -30% to -49%
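Secreted IL-1B measured by AlphaLISA bead assay after 16 h compound exposure of THP-1 cells; compounds (final up to 57.5 uM) added 1 h before LPS (250 ng/mL) and ATP (1.25 mM) stimulation; lower signal means less secretion.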
ELG1 repair inh: ELG1-dependent DNA repair inhibition; Potency, µM (doses to about 46.1 µM), for the others: at the highest dose activity change, negative = inhibition, usual class: inhibitors; hit rate 2.3% among 330,000; HEK293T ELG1-luciferase reporter, luminescence, 16 h; DNA damage induced by 5-fluorouridine; also: potency is read from the fitted curve at half-maximal effect; nearly all actives have a fitted effect of over 55% in size
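DMSO vehicle served as the neutral condition. Each well held 2,000 cells given 5-fluorouridine plus compound; after 16 hr at 37 °C/5% CO2, ONE-Glo was added and luciferase measured 30 min later.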
TDP1 cell CPT: growth inhibition of DT40 Tdp1-/-;hTDP1 cells with camptothecin (screen for TDP1 inhibitors) | Potency, µM (highest dose often 46.2 µM), inactives show at the highest dose activity change, negative = growth inhibition, usual class: inhibitors | chicken DT40 Tdp1-/-;hTDP1 cells + 20 nM CPT, ATP luminescence, 48 h | hit rate 12% among 420,000; also: potency is read from the fitted curve at half-maximal effect; nearly all actives have a fitted effect of over 55% in size
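Cell growth measured by CellTiter-Glo luminescence after a minimum 48 h, 37 C compound exposure with 20 nM CPT in Tdp1-knockout DT40 cells stably expressing hTDP1, seeded 400/well; qHTS titration format.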
VP16 counter: inhibits Gal4-VP16 luciferase reporter, ROR gamma counter-screen; hit rate 3.5% among 310,000; Drosophila S2 Gal4-VP16 UAS-luciferase, luminescence, 20 h; Potency, µM (titrated, usually from 53.6 µM), inactives show top-dose activity, negative = inhibition, most hits filed as inhibitors;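 also: Gal4-VP16 expression switched on by copper sulfate through the metallothionein promoter; potency is read from the fitted curve at half-maximal effect; nearly all actives have a fitted effect of over 50% in size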
DT40 TDP1 no CPT: qHTS for Inhibitors of human tyrosyl-DNA phosphodiesterase 1 (TDP1): qHTS in cells in absence of CPT; hit rate 15% among 420,000; AID 686978, 2013; Potency, µM (titrated, usually from 46.2 µM), without a hit: at the highest dose activity change, negative = growth inhibition, hits mostly inhibitors; DT40 Tdp1-/- hTDP1 cells, no CPT, ATP luminescence, 48 h; also: potency is read from the fitted curve at half-maximal effect; nearly all actives have a fitted effect of over 55% in size
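Growth kinetics read by CellTiter-Glo luminescence after ≥48 hr at 37 °C. Cells: DT40 Tdp1-/- stably carrying human TDP1, 400 per well, compound exposure in the absence of CPT (DMSO vehicle).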
RORgamma inh: ROR gamma (mouse) transcription inhibition; P51450; Drosophila S2 Gal4-RORgamma UAS-luciferase reporter, 20 h; Potency, µM (top dose mostly 53.6 µM), inactives show at the highest dose activity change, negative = inhibition, most hits filed as inhibitors; hit rate 5.4% among 310,000; also: potency is read from the fitted curve at half-maximal effect; nearly all actives have a fitted effect of over 60% in size
Target sequence (P51450 whole entry, looked up, the tested form may be a part): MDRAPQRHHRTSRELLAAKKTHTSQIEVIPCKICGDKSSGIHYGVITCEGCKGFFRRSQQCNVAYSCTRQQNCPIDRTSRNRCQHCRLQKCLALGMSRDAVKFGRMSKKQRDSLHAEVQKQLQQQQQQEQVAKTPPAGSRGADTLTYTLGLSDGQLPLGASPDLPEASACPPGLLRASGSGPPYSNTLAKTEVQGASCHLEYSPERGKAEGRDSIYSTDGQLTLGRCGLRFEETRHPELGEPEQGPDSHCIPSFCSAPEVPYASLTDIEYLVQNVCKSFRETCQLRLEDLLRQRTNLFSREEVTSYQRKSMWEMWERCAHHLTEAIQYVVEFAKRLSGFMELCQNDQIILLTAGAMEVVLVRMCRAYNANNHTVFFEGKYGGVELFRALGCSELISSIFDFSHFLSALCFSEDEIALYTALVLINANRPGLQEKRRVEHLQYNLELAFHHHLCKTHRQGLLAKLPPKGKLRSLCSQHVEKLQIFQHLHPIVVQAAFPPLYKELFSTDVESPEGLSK
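Schneider cells (Drosophila), stable Gal4 DBD–ROR gamma + UAS-luc; 1 hr cmpd preincubation; Cu2+ induction 700 uM final; 20 hr ambient; luminescence.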
* = called active by the depositor; i = inactive; ? = inconclusive; · = no result given; ! = a repeat was not active; [ ] = remark or other dose. This is a sample that favours compounds with a hit; in the whole collection about 21% have one here. Unless noted, calls follow the shape of the dose curve; as a rule, active = well fitted curve in the direction sought with a large enough effect; inconclusive = small, poorly fitted or top-dose-only effect, or another doubt; inactive = no such curve, though single readings can be large; an effect the other way counts as inactive or inconclusive. % is scaled to controls: 0 for no effect and ±100 for the full control effect.

SMILES	IL-1B inflam inh	ELG1 repair inh	TDP1 cell CPT	VP16 counter	DT40 TDP1 no CPT	RORgamma inh
COc1cccc(Cn2c(=O)c(-c3cn(C)c4ccccc34)nc3cnc(OC)nc32)c1	·	·	0.1%	5.1%	-6.7%	-18.0%
CN1OC[C@@H]2CN[C@H](c3ccc(-c4ccc(C#N)cc4)cc3)C[C@@H]21	6.2	·	18.4µM*	·	23.1µM*	·
O=C1CCN(Cc2ccc(Br)cc2)CCN1[C@H](CO)c1ccccc1	-9.2	-2.4%	?	-3.0%	14.1µM*!	33.5%
CC1CCCC(NC(=O)C2CCN(S(=O)(=O)N3CCCCCC3)CC2)C1C (stereo unspecified)	-3.7	1.8%	?	-3.5%	23.1µM*	?
CC(N)c1csc(Nc2ncccn2)n1 (stereo unspecified)	1.4	·	-11.3%	·	?	·
CCCC(=O)Nc1nc2c(s1)CC(C(C)(C)C)CC2 (stereo unspecified)	·	·	18.4µM*	·	20.6µM*	·
CCCNC(=O)C1(C)CCN(C(=O)c2cccc(C(F)(F)F)c2)C1 (stereo unspecified)	6.0	·	0.2%	·	-0.7%	·
O=C(O)C1(Nc2ccc([N+](=O)[O-])cc2[N+](=O)[O-])CCCC1	5.4	·	-10.0%	·	?	·
CC(C)NC(=O)NC(=O)COC(=O)c1ncc(Cl)c(Cl)c1Cl	-62.9*	-1.0%	-5.4%	27.0%	-6.5%	-30.5%
COc1ccc(OC)c(NC(=O)CSc2n[nH]c(-c3ccccc3Cl)n2)c1	·	·	10.3µM*	·	?	·
C[C@@H]1NC(=O)C/C=C\[C@@H](C)[C@@H]2C=C[C@H](O)[C@@H](COC(=O)[C@H](C)NC(=O)C/C=C\[C@@H](C)[C@@H]3C=C[C@H](O)[C@@H](COC1=O)O3)O2	·	·	·	3.6%[10 µM]	·	1.8%[10 µM]
COc1ccc(CCNC(=O)c2cnn3ccccc23)c(OC)c1OC	-2.1	?	?	3.1%	23.1µM*	23.8%
COc1cc(OC)c(NC(=O)N2CCc3cc(OC)c(OC)cc3C2CC(=O)O)cc1Cl (stereo unspecified)	·	·	14.6µM*	·	8.2µM*	·
Cc1cc(F)cc(-c2cc(C(=O)NCC3CCCCC3)[nH]n2)c1	-9.3	·	-23.4%	·	?	·
CC1(C(=O)Nc2cccc(OC(F)(F)F)c2)Cc2c(-c3ccc4c(c3)OCO4)ccnc2O1 (stereo unspecified)	89.5	·	20.6µM*	·	?	·
Cc1cc(C(=O)COC(=O)c2ccc(O)cc2O)c(C)n1C(C)C	7.3	-18.8%	18.4µM*	·	13µM*	·
CCNC(=O)c1c(NC(=O)c2cc(-c3cc(C)cc(C)c3O)n[nH]2)sc2c1CCCC2	-1.0	·	?	·	5.8µM*	·
COc1ccc(C(NC(=O)CC(C)C)c2c(O)ccc3ccccc23)cc1 (stereo unspecified)	-15.2	-16.6%	?	-4.6%	?	33.0%
O=C(Cc1cccs1)NCCS(=O)(=O)N1CCN(c2cccc(Cl)c2)CC1	-2.5	-11.8%	-19.3%	·	?	·
O=C1CCCC=C1[C@@H](O)CCOCc1ccccc1	·	·	·	-6.3%[10 µM]	·	24.8%[10 µM]
CCOc1ccc(S(=O)(=O)NCCc2sc3nc(-c4ccc(F)cc4)nn3c2C)cc1	·	·	?	·	14.6µM*	·
O=C1c2ccccc2-c2n[nH]c3cccc1c23	-77.1*	·	8.91µM*	6.7%	21.1µM*	-20.9%
CCN(CC(=O)NCc1ccc(Cl)cc1)C(=O)c1ccc(S(=O)(=O)NCc2ccco2)cc1	i	-3.5%	?	10.1%	?	16.6%
CCN(CC(=O)Nc1c(F)cccc1F)C(=O)c1cc([N+](=O)[O-])ccc1N1CCCCC1	-13.1	-11.1%	-16.9%	·	-24.0%	·
CC(=O)c1cccc(NC(=O)C2Cc3c(-c4cccc(F)c4)ccnc3O2)c1 (stereo unspecified)	0.0	·	18.4µM*	·	?	·
SMILES	IL-1B inflam inh	ELG1 repair inh	TDP1 cell CPT	VP16 counter	DT40 TDP1 no CPT	RORgamma inh
COc1ccc(CNC(=O)c2ccc3c(c2)CCN3S(=O)(=O)c2ccc(C)cc2)cc1	·	·	10.3µM*	·	13µM*	·
Oc1ccc(NC(=S)N=Nc2c(O)[nH]c3ccccc23)cc1	-65.8*	?	?	-24.8%	?	?
COc1ccc(-c2cc(C(=O)NCc3ccc(F)cc3)[nH]n2)c(C)c1	-7.5	·	18.4µM*	·	?	·
Cc1cc(Nc2ccc(F)cc2F)nc(-n2nc(C)cc2C)n1	·	·	2.91µM*	·	4.61µM*	·
CCN(C(=O)c1ccc2c(Cl)c3c(nc2c1)CCC3)c1ccc(C)c(C)c1	-80.7*	?	20.6µM*	-9.0%	20.6µM*	?
Cc1cc(N2CCOCC2)nc2ccc(NC(=O)CCC(=O)N3CCN(c4ccccc4F)CC3)cc12	7.1	?	?	1.8%	14.6µM*	?
Cc1cc(N/N=C/c2ccncc2)nc2ccccc12	0.5	?	-25.5%	-1.6%	?	?
O=C(CCNS(=O)(=O)c1ccc(Br)cc1)NC1CCCCC1	-12.9	-12.8%	-5.9%	-5.6%	-19.7%	24.9%
Cn1c(=O)c2c(-c3ccc(Cl)cc3)ccnc2n(C)c1=O	·	·	-10.9%	·	?	·
COC(=O)c1csc(-c2ccc(CO)o2)n1	26.2	·	-8.9%	·	-12.7%	·
Cc1ccccc1/C=C/c1nc2ccccc2c(=O)n1Cc1ccccc1	-3.1	?	2.0%	2.4%	-1.6%	23.4%
CC(C)C[C@H](NC(=O)[C@H]1O[C@@H]1C(=O)O)C(=O)NCCCCN=C(N)N	·	·	·	-2.0%	·	0.6%
COc1ccc(C(CNC(=O)C(C)Oc2ccc(Br)cc2)N2CCCC2)cc1 (stereo unspecified)	?	9.1%	?	·	?	·
Fc1ccc(-n2ncc3c(N4CCN(Cc5ccccc5)CC4)ncnc32)cc1	·	·	-12.3%	·	-21.3%	·
COCc1ccc(C(=O)N2CCCC(CCC(=O)NCc3ccccc3F)C2)o1 (stereo unspecified)	41.6	-4.2%	3.66µM*	5.6%	2.91µM*	1.9%
COc1ccc(C(NC(=O)C2CCCCC2)c2c(O)ccc3ccccc23)cc1 (stereo unspecified)	-19.0	-11.3%	?	-10.8%	18.4µM*	-7.5%[10 µM]
Nc1ccccc1C#CC(=O)c1ccccc1	-102.1*	-1.4%	1.3µM*	7.08µM*	?	7.08µM*
Nc1ncnc2c1ncn2[C@@H]1O[C@H](COS(=O)(=O)O)[C@@H](O)[C@H]1O	29.4	29.7%	?	·	18.4µM*	·
COc1ccc(N2CCN(c3nc(NCCc4ccc(OC)c(OC)c4)nc(OC)n3)CC2)cc1	?	·	6.51µM*	-9.1%	4.61µM*	32.6%
COc1ccc(-c2cc(C(=O)Nc3ccc(C#N)cc3)no2)cc1	·	·	4.3%	·	-16.3%	·

Screens (PubChem BioAssay)
